High-throughput results (PubChem)
Hits are enriched below; roughly 21% of the tested compounds scored in any of these assays.
CHX counter – affects cycloheximide protein synthesis inhibition readout, counter-screen; max response, %; AID 2314; cell reporter, cycloheximide protein synthesis inhibition counterscreen; 12% of 300,000 active; in the data active means max response mostly above about 13%, no sharp cut-off; inactive means mostly below about 14%; further: read at 38.3 µM for the half of the compounds with a filed dose; 0% is about no effect
Pf growth 96h – P. falciparum growth inhibition at 96 hour, primary screen for plastid delayed-death inhibitors. P. falciparum luciferase reporter growth, 96 h. Potency, µM (top dose mostly 28.7 µM), inactives show top-dose activity change, negative = inhibition, most hits filed as inhibitors. 6.9% of 320,000 active; further: potency means the concentration at half of the fitted maximal effect; on the % scale 0 is the no-effect control and ±100 the full control effect
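Cell-based qHTS: luciferase-tagged P. falciparum in erythrocytes (2% hematocrit, 0.05% parasitemia final) incubated with compounds for 96 hours, 37 C, 5% CO2; luciferase detection reagent then added and luminescence measured.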
Sm TGR block – S. mansoni TGR enzyme inhibition | Potency, µM (titrated, usually from 114 µM), inactives show at the highest dose activity change, negative = inhibition, usual class: inhibitors | AID 485364 | purified TGR, DTNB reduction, TNB absorbance 405 nm | 3% of 360,000 active | Q962Y6; further: potency means the concentration at half of the fitted maximal effect; on the % scale 0 is the no-effect control and ±100 the full control effect; nearly all actives have a fitted effect of over 60% in size
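TGR 20 nM + NADPH 100 uM (dispensed conc.), cpd preinc 15 min RT; start with NADPH (500 uM addition) then DTNB (15 mM addition). Kinetic TNB absorbance, 405 nm filter. Four-parameter Hill fit across titration.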
Shiga toxin inh – inhibitors of Shiga toxin in Vero cells. Vero cells, Shiga toxin protein synthesis inhibition reporter. inhibition, % at 38.7 µM. 9.2% of 290,000 active. AID 2315; in the data active means inhibition mostly above about 28%, no sharp cut-off; inactive means mostly below about 43%; further: 0% is about no effect
Pf growth 48h – P. falciparum growth inhibition at 48 hours (one generation); P. falciparum luciferase growth in erythrocytes, 48 h; Potency, µM (titrated, usually from 28.7 µM), for inactives: at the highest dose activity change, negative = inhibition, hits mostly inhibitors; 5.9% of 310,000 active; AID 504832; further: potency means the concentration at half of the fitted maximal effect; on the % scale 0 is the no-effect control and ±100 the full control effect
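Compounds are pin-transferred into medium, infected erythrocytes (2% hematocrit, 0.1% parasitemia final) are added, and plates sit one parasite generation at 37 C in 5% CO2. Detection reagent is then added and luminescence measured.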
NS1 function inh – blocks influenza NS1 protein function; 0.4% of 270,000 active; AID 2326; Potency, µM (top dose mostly 46.1 µM), without a hit: top-dose activity, positive = more growth; calls by dose curve; further: potency means the concentration at half of the fitted maximal effect; actives are rising curves; nearly all actives have a fitted effect of over 50% in size
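Read-out: OD600 growth recovery of NS1-expressing budding yeast. Cells grown overnight at 30C in -URA glucose medium, washed, resuspended and diluted 1:100 in 2% galactose assay medium, pH 6.0. Same strain lacking NS1 served as positive control.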
Numbers without * were called inactive; ? = inconclusive; . = no result shown; ! = not active in a repeat; [ ] = dose if it differs, or a comment. Unless noted, the call rests on the fitted dose curve; in most records, active means well fitted curve in the direction sought with a large enough effect; inconclusive means small, poorly fitted or top-dose-only effect, or another doubt; inactive means no such curve, though single readings can be large; an effect the other way counts as inactive or inconclusive.

SMILES	CHX counter	Pf growth 96h	Sm TGR block	Shiga toxin inh	Pf growth 48h	NS1 function inh
Cc1ccc(C)c(N(CC(=O)Nc2cc(Cl)ccc2Oc2ccccc2)S(C)(=O)=O)c1	-3.6	14.7µM*	8.7%	-10.1	?	?
Cc1ccc(SCc2cc(=O)n(C)[nH]2)cc1	7.9	-14.6%	9.1%	55.2*	17.4%	.
CC(=O)N1CCc2cc(S(=O)(=O)NC(CC(C)C)C(=O)N3CCc4ccccc4C3)ccc21 (centres undefined)	-2.8	66.2%	-3.8%	-4.0	?	3.0%
Cc1ccc(-c2nnc(-c3ccc(NC(=O)Cc4cccs4)cc3)o2)cc1	5.9	4.5%	10.6%	7.4	7.3%	-10.6%
O=C(c1cccs1)C1CCCN(Cc2nc(Cc3ccccc3F)no2)C1 (centres undefined)	-2.3	?	6.9%	-4.1	9.1%	-1.7%
CCN(CC)S(=O)(=O)c1ccc(N2CCOCC2)c(NC(=O)c2cnccn2)c1	-0.5	11.7µM*	-9.0%	10.8	8.28µM*	-6.6%
Cc1oc(-c2ccccc2Cl)nc1CS(=O)CC(=O)NCc1cccs1 (centres undefined)	0.8	-16.8%	-21.7%	-2.0	.	-7.5%
O=[N+]([O-])c1ccccc1S(=O)(=O)c1ccccc1[N+](=O)[O-]	-3.5	28.4%	5.4%	-1.8	-3.1%	0.4%
CC(=O)c1ccc(NC(=O)c2cc3sccc3n2Cc2ccc(F)cc2)cc1	.	.	5.0%	.	.	.
COc1ccc(NC(=O)c2cc3sccc3n2Cc2ccc(F)cc2)cc1OC	24.8*	-16.6%	13.0%	54.9	?	-9.6%
COc1ccc(-c2nnc(SCc3c(C)noc3C)n2N)cc1OC	-0.5	11.7µM*	-19.3%	1.5	?	-5.8%
COc1ccc(O)c(-c2cc(-c3cccc(Br)c3)n[nH]2)c1	31.7*	?	1.7%[11.4 µM]	29.1*	.	-149.2%
CC(C)c1ccc(NC(=O)[C@H](NC(=O)[C@@H]2Cc3ccccc3CN2)c2ccccc2)cc1	33.9*	?	0.8%	35.2	?	15.9%
CCOc1ccc(-c2[nH]ncc2Oc2ccccc2OC)c(O)c1	3.2	.	-9.9%	34.7	8.28µM*	-139.2%
COc1ccc(C2c3[nH]c4ccccc4c3C[C@H]3C(=O)N(CCCO)CC(=O)N23)c(OC)c1 (some centres undefined)	0.9	-2.2%	9.9%	-7.1	-7.9%	-5.9%
O=C(c1ccc2c(c1)OCO2)C1CCCN(C2CCN(CCc3ccccc3)CC2)C1 (centres undefined)	-4.0	3.1%	-0.4%	-16.3	2.62µM*	0.0%
CC1CCN(S(=O)(=O)c2ccc(C(=O)N3CCCC(C(F)(F)F)C3)cc2)CC1 (centres undefined)	.	?	-1.6%	.	-27.5%	.
O=C1c2ccccc2CN1C(CO)Cc1ccccc1 (centres undefined)	-2.0	23.7%	-0.5%	-4.0	2.6%	-0.1%
N#Cc1ccc(NCC(=O)Nc2ccc3c(c2)OCCO3)cc1	2.0	8.2%	-1.5%	-23.5	-28.9%	.
Nc1ccc(C(=O)NCC(=O)O)cc1	.	9.28µM*!	-3.3%	.	11.7µM*!	.
C/C(=N/NC(=O)c1ccccn1)c1ccc(O)cc1	31.6*	311.5%	10.2%	60.0*	216.0%	3.1%
CCOCC(=O)Nc1cc(C(F)(F)F)ccc1Oc1cccc(Br)c1	-1.6	0.465µM*	-27.1%	-10.9	?	-42.1%
O=C(CC(=O)NC1CCCCC1)N/N=C/c1ccccc1Cl	-1.3	?	1.5%	-11.4	19.5%	6.9%
C/C(=N\NC(=O)c1ccc(Cl)cc1)c1ccccn1	40.4*	-41.9%	-25.0%	84.6*	?	-115.3%
O=S(=O)(Nc1nc2ccccc2nc1NCC1CCCO1)c1cccc(Cl)c1 (centres undefined)	-2.4	-4.8%	2.2%	-2.0	3.4%	-2.5%
SMILES	CHX counter	Pf growth 96h	Sm TGR block	Shiga toxin inh	Pf growth 48h	NS1 function inh
ON=C1c2cc(OCCN3CCCCC3)ccc2-c2ccc(OCCN3CCCCC3)cc21	10.2	1.47µM*	-21.5%	14.2	1.65µM*	-11.1%
Cc1ccc(NC(=O)COC(=O)CN2C(=O)COc3ccccc32)cc1	5.6	9.9%	-9.6%	-8.8	.	-17.7%
CCOc1ccc(NC(=O)CN(C)C(=O)c2cc(S(=O)(=O)N(C)C)ccc2N2CCCC2)cc1OCC	.	-19.5%	-15.2%	.	10.4µM*	.
Cc1ccc(C(=O)Cn2c(=N)n(CCN3CCOCC3)c3ccccc32)cc1	.	?	1.8%	.	9.28µM*	.
Cc1ccc(NC(=O)[C@H](NC(=O)[C@@H]2Cc3ccccc3CN2)c2ccccc2)cc1	25.2*	?	3.4%	44.7*	1.4%	-3.1%
CCOc1ccc(NC(=S)N(CCN2CCOCC2)Cc2ccc3c(c2)CCCN3CC)cc1	-1.7	?	-0.1%	8.0	?	.
